Records with an inconclusive call do not appear. The source made the active and inactive calls. How the source made its calls, unless noted: active means hit-call score of the fitted dose curve at least 0.9, where 1 is the maximum; inactive means score below 0.9.
Key:
[1] = read-out: E-selectin (Homo sapiens) (UniProt P16581); assay: BSK_3C_Eselectin: BioMAP Diversity Plus: 3C Assay for Eselectin Biomarker Activity (AID 2283015); conditions: primary human endothelial cells (HUVEC); actives raise or lower the signal
Outline: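 E-selectin ELISA readout, fitted bidirectionally relative to DMSO, taken 24 h post-dosing in HUVEC cultures of the 3C system. Overt cytotoxicity tracked with sulforhodamine B staining of parallel wells.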

[2] = read-out: Interleukin-1 alpha (IL1a), IL1A (gene 3552); assay: BSK_BE3C_IL1a: BioMAP Diversity Plus: BE3C Assay for Interleukin-1 alpha (IL1a) Biomarker Activity (AID 2283016); conditions: primary human bronchial epithelial cells; actives raise or lower the signal
Outline: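 Human primary bronchial epithelial cells (BE3C system) were dosed with compound and IL-1a measured by ELISA 24 h later. Activity was fitted bidirectionally against DMSO baseline; cytotoxicity was tracked in parallel cultures by SRB total-protein staining.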

[3] = read-out: Monocyte Chemoattractant Protein-1 (MCP1), CCL2 (gene 6347); assay: BSK_3C_MCP1: BioMAP Diversity Plus: 3C Assay for Monocyte Chemoattractant Protein-1 (MCP1) Biomarker Activity (AID 2283017); conditions: primary human endothelial cells (HUVEC); actives raise or lower the signal
Outline: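 MCP-1 was measured by ELISA 24 h after dosing in primary HUVEC 3C cultures and fitted in both directions relative to DMSO; cytotoxicity was checked by SRB total-protein staining in parallel wells.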

[4] = read-out: Monocyte Chemoattractant Protein-1 (MCP1), CCL2 (gene 6347); assay: BSK_4H_MCP1: BioMAP Diversity Plus: 4H Assay for Monocyte Chemoattractant Protein-1 (MCP1) Biomarker Activity (AID 2283018); conditions: primary human endothelial cells (HUVEC); actives raise or lower the signal
Outline: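 Human umbilical vein endothelial cells (4H system) dosed with chemical; MCP-1 measured by ELISA 24 h after dosing. Bidirectional curve fitting against DMSO negative control as baseline; parallel SRB total-protein staining tracks overt cytotoxicity.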

[5] = read-out: Human Leukocyte Antigen - DR isotype (HLADR), HLA-DRA (gene 3122); assay: BSK_3C_HLADR: BioMAP Diversity Plus: 3C Assay for Human Leukocyte Antigen - DR isotype (HLADR) Biomarker Activity (AID 2283019); conditions: primary human endothelial cells (HUVEC); actives raise or lower the signal
Outline: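 Bidirectional fitting against DMSO was applied to the HLA-DR ELISA signal from human umbilical vein endothelial cells, 24 h post-dose. Cytotoxicity came from parallel SRB total-protein staining; 3C proliferation was counted by SRB at 48 h.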

[6] = read-out: Interleukin-8 (IL8), CXCL8 (gene 3576); assay: BSK_3C_IL8: BioMAP Diversity Plus: 3C Assay for Interleukin-8 (IL8) Biomarker Activity (AID 2283020); conditions: primary human endothelial cells (HUVEC); actives raise or lower the signal
Outline: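 Primary human umbilical vein endothelial cells (3C system) were exposed to test chemical for 24 h, then IL-8 was quantified by ELISA. Responses were fitted bidirectionally against DMSO vehicle as baseline.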

[7] = read-out: Monokine induced gamma interferon (MIG), CXCL9 (gene 4283); assay: BSK_3C_MIG: BioMAP Diversity Plus: 3C Assay for Monokine induced gamma interferon (MIG) Biomarker Activity (AID 2283021); conditions: primary human endothelial cells (HUVEC); actives raise or lower the signal;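 on AC50: MIG protein level measured by immunoassay in the treated endothelial cultures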
Outline: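 Primary human umbilical vein endothelial cells in the 3C system were exposed to chemical for 24 h, after which MIG was quantified by ELISA. Activity was fitted bidirectionally against DMSO as negative control and baseline.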

[8] = biological target: human Thyroid Receptor alpha (THRa1), THRA (gene 7067) (UniProt P10827); assay: ATG_THRa1_TRANS: Attagene TRANS-FACTORIAL HepG2 Assay for human Thyroid Receptor alpha (THRa1) (AID 2283014; active means hit-call score of the fitted dose curve at least 0.9, where 1 is the maximum)
Chain of human Thyroid Receptor alpha (THRa1), THRA (gene 7067) (P10827 whole entry, looked up, the tested form may be a part): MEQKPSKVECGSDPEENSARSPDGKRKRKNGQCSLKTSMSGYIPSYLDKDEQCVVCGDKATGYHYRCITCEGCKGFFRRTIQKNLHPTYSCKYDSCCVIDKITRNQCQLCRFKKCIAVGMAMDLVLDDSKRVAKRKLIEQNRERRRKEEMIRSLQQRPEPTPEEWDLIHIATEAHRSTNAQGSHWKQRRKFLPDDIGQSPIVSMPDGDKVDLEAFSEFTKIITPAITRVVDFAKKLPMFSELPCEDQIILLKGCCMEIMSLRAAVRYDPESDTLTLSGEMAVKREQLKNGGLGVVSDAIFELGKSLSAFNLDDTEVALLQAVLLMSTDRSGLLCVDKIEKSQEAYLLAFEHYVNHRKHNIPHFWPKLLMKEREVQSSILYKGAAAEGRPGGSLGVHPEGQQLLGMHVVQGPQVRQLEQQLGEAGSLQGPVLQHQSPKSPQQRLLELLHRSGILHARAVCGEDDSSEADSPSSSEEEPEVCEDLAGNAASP
Outline: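 Transcripts from GAL4-UAS-driven reporters, measured after 24 h compound exposure by RT-PCR plus capillary electrophoresis of 6-FAM-labeled fragments, were fitted for gain of signal relative to DMSO. Cells: transiently transfected HepG2 expressing NR-Gal4 chimeras.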

[9] = biological target: human Retinoid X Receptor beta (RXRb), RXRB (gene 6257) (UniProt P28702); assay: ATG_RXRb_TRANS: Attagene TRANS-FACTORIAL HepG2 Assay for human Retinoid X Receptor beta (RXRb) (AID 2283013; active means hit-call score of the fitted dose curve at least 0.9, where 1 is the maximum)
Chain of human Retinoid X Receptor beta (RXRb), RXRB (gene 6257) (P28702 whole entry, looked up, the tested form may be a part): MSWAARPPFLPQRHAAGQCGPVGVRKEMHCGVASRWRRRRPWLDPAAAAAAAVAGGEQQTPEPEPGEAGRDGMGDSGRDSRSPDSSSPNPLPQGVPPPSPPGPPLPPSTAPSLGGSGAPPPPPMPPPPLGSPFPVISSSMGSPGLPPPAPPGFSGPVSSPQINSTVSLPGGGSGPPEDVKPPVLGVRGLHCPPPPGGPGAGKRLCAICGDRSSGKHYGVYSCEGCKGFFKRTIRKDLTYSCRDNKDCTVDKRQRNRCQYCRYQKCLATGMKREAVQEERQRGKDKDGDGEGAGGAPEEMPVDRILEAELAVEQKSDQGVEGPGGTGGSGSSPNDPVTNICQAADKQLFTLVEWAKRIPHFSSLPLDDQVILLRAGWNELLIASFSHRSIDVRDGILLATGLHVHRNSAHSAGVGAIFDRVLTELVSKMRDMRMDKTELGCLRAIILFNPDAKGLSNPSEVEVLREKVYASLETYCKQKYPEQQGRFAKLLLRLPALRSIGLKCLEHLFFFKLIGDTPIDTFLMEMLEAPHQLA
Outline: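 HepG2 cells transiently transfected with multiplexed reporter units driven by GAL4-UAS and exogenous chimeric NR-Gal4 proteins; treated 24 h. Reporter mRNA measured by RT-PCR, 6-FAM labelling and capillary electrophoresis; gain-of-signal fitted versus DMSO baseline.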

Measured: AC50

Chain of E-selectin (Homo sapiens) (P16581 whole entry, looked up): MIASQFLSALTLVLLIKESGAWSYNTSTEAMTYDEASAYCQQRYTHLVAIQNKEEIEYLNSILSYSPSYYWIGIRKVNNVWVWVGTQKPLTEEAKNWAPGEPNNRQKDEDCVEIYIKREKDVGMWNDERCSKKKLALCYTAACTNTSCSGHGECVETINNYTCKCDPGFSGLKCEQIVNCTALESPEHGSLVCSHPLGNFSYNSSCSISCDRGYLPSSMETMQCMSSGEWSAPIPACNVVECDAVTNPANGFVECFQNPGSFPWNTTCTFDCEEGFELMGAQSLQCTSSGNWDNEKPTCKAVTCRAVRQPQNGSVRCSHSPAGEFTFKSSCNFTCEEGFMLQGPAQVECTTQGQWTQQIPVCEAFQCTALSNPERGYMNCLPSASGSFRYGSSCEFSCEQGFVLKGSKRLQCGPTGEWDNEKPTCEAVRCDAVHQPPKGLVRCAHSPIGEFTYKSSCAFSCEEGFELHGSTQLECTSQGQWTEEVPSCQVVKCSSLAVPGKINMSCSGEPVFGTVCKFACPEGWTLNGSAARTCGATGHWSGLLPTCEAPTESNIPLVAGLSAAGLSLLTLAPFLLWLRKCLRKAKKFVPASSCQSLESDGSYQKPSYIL

O=C(NC(=O)c1cc(F)c(F)cc1Cl)Nc1cc(F)ccc1N1CCC(C(=O)O)CC1
not listed: [8] | [9]
inactive: all other assays above

CCCCCCCCCc1ccc(O)cc1
inactive: [8]
active: [1] 14.3 µM | [2] 17.3 µM | [3] 14.6 µM | [4] 12.3 µM | [5] 14.1 µM | [6] 15.5 µM | [7] 16.4 µM

O=NN(c1ccccc1)c1ccccc1
active: [9] 52.2 µM
not listed: [8]
inactive: all other assays above

O=C(N[C@H]1CN2CCC1CC2)c1cc2ccoc2cn1
not listed: [8]
inactive: all other assays above

CCCCCCOC(=O)c1ccccc1C(=O)OCCCCCC
active: [3] 29.1 µM | [6] 31.1 µM
not listed: [8]
inactive: all other assays above

CN(C)c1nc(=O)n(C2CCCCC2)c(=O)n1C
not listed: [8]
inactive: all other assays above

Nc1ccc(-c2ccc(N)cc2)cc1
active: [9] 27.5 µM
not listed: [8]
inactive: all other assays above

c1ccc(-c2ccccc2)cc1
active: [9] 110 µM
not listed: [8]
inactive: all other assays above

Clc1ccc(Cl)cc1
not listed: [8]
inactive: all other assays above

ClC1=C(Cl)[C@]2(Cl)[C@@H]3[C@@H]4C[C@@H]([C@H]5O[C@@H]45)[C@@H]3[C@@]1(Cl)C2(Cl)Cl
active: [9] 24.4 µM | [5] 20 µM
not listed: [4] | [8]
inactive: all other assays above

Oc1ccc(Cl)cc1Cl
not listed: [9]
inactive: all other assays above

O=S(=O)(O)C(F)(F)C(F)(F)C(F)(F)C(F)(F)F
not listed: [9]
inactive: all other assays above

Cc1ccccc1O
not listed: [8] | [9]
inactive: all other assays above

Cc1ccccc1[N+](=O)[O-]
not listed: [8] | [9]
inactive: all other assays above

CC1=C2C[C@H]3[C@@H](CC=C4C[C@@H](O)CC[C@@]43C)[C@@H]2CC[C@]12O[C@@H]1C[C@H](C)CN[C@H]1[C@H]2C
active: [3] 2.82 µM
not listed: [8] | [9]
inactive: all other assays above

CC(C)C(=O)OCC(C)(C)C(OC(=O)C(C)C)C(C)C (configuration not stated)
not listed: [8]
inactive: all other assays above

Cc1ccccc1CO[C@@H]1C[C@@]2(C(C)C)CC[C@]1(C)O2
not listed: [8]
inactive: all other assays above

CC#Cc1cc(C)nc(Nc2ccccc2)n1
active: [9] 61.7 µM
not listed: [8]
inactive: all other assays above

Clc1ccc(C(c2ccccc2Cl)C(Cl)(Cl)Cl)cc1 (configuration not stated)
active: [1] 17.1 µM | [3] 11.4 µM | [4] 9.7 µM | [5] 10.2 µM | [6] 20.4 µM | [7] 21.5 µM
inactive: [8] | [2]

Cc1cccc(C)c1N
not listed: [8] | [9]
inactive: all other assays above

Nn1cnnc1
not listed: [9]
inactive: all other assays above

CCCN(CCC)N=O
not listed: [8] | [9]
inactive: all other assays above

Cc1cc2c3c(c1)C(c1ccccc1)=N[C@@H](NC(=O)c1ccncc1)C(=O)N3CC2
not listed: [8] | [9]
inactive: all other assays above

Cc1cccc([N+](=O)[O-])c1
not listed: [8]
inactive: all other assays above

CCCCCCCCOC(=O)c1ccccc1C(=O)OCCCCCCCC
active: [5] 12.9 µM
not listed: [8]
inactive: all other assays above

CCCCCCCCCC[N+](C)(C)CCCCCCCCCC
active: [1] 4.77 µM | [2] 7.76 µM | [3] 3.59 µM | [4] 3.16 µM | [5] 2.22 µM | [6] 4.54 µM | [7] 5.66 µM
inactive: [8]

N#Cc1ccc(N(CC(N)=O)CC(F)(F)F)cc1C(F)(F)F
not listed: [8] | [9]
inactive: all other assays above

C=CC(=O)NCNC(=O)C=C
not listed: [8] | [9]
inactive: all other assays above

O=S(=O)(O)C(F)(F)C(F)(F)C(F)(F)C(F)(F)C(F)(F)C(F)(F)F
not listed: [8]
inactive: all other assays above

ClC1=C(Cl)[C@]2(Cl)[C@@H]3[C@@H](Cl)[C@H]4O[C@H]4[C@@H]3C1(Cl)C2(Cl)Cl
active: [5] 11.5 µM
not listed: [8]
inactive: all other assays above

O=C(O)C(F)(F)C(F)(F)C(F)(F)C(F)(F)C(F)(F)F
not listed: [8]
inactive: all other assays above

C1CC2OC2CC1C1CO1 (configuration not stated)
not listed: [8] | [9]
inactive: all other assays above

CC(c1ccc(O)cc1)(c1ccc(O)cc1)c1ccc(O)cc1
inactive: [1] | [6] | [7]
active: [2] 6.69 µM | [3] 31.1 µM | [4] 18.9 µM | [5] 28.5 µM

Source: PubChem BioAssay (EPA / NIEHS)
